The values below come from PubChem BioAssay (EPA / NIEHS).

Values joined by “and” are separate entries in the source; they are usually repeats but may differ in a detail not shown here. Identical values can stand only once. Active and inactive are the calls of the source. Rule for the calls: active = hit-call score of the fitted dose curve at least 0.9, where 1 is the maximum; inactive = score below 0.9.

This assay is described as follows: IUF_NPC3_neuronal_differentiation_120hr: Leibniz Research Institute for Environmental Medicine (IUF) 120-hour Neuronal Differentiation Assay (NPC3) (AID 2284301). As to the method:
IUF_NPC2-5 is a cell-based, multiplexed assay that uses hNPC, a human primary neural progenitor cells, with measurements taken at 72 or 120 hours after chemical dosing in a 96-well plate. Human neural progenitor cells (hNPC) are generated from human fetal brain cortex at gestational week (GW) 16-19. In the neural progenitor cell migration and differentiation assay (NPC2-5), hNPCs grown as spheres are plated on an extracellular matrix and migrate and differentiate out of the sphere core. The processes radial glia migration, neuronal and oligodendrocyte migration as well as neuronal differentiation, neuronal morphology and oligodendrocyte differentiation are studied using automated phase contrast imaging and automated fluorescence imaging in combination with high content image analysis. In parallel, the cell viability is assessed using an alamar blue viability assay and the cytotoxicity using a lactate dehydrogenase dependent membrane integrity assay.IUF_NPC3_neuronal_differentiation_120hr is one of 12 assay components measured from the IUF_NPC2-5 assay. Neuronal differentiation is determined as the number of all TUBB3 positive cells in percent of the number of Hoechst-positive nuclei in the total neurosphere migration area (see IUF_NPC2a_ glia_migration_120hr) after 120 hr of migration/differentiation. Neurons are automatically identified using a convolutional neural network (CNN) that was trained using manually annotated images of differentiated neurons. Data from the IUF_NPC3_neuronal_differentiation_120hr component was analyzed at the endpoint IUF_NPC3_neuronal_differentiation_120hr in the positive analysis fitting direction relative to DMSO as the negative control and baseline of activity. Using a type of differentiation reporter, gain or loss-of-signal activity can be used to understand developmental effects.
Culture protocol: After the cell expansion period the cells are cultured for up to four weeks in which they are passaged every week as described in 3.6. Between one to three days after passaging spheres at a size of 0.3 mm are picked for the test method. For the assessment of neural progenitor cell migration and differentiation, the spheres are plated on poly-D-lysine/laminin coated 96-well flat bottom plates in differentiation medium (N2) to initiate migration and differentiation. Thereby one 0.3 mm big sphere is plated in the middle of a well. The differentiation medium consists of DMEM and Ham's F12 at a ratio of 3 to 1 supplemented with 1% N2 and 1% penicillin and streptomycin. Within 5 days NPCs radially migrate out of the sphere core and differentiate into radial glia cells (nestin positive), neurons (TUBB3 positive), oligodendrocytes (O4 positive) and astrocytes (GFAP positive). Cultivation during the test method is performed at 37C and 5% CO2 at a ph of 7.2-7.6.Exposure: 0.3 mm big hNPC are plated in the already prepared test conditions. Exposure starts at day 0 of differentiation and is continued over five days of differentiation until the experiment is terminated. Cells are fed with fresh medium at day 3 of differentiation. Therefore, half of the test condition solution (e.g. solvent control or compound dilution) is replaced by freshly prepared test condition solution.Test Method: Migration distance and cytotoxicity is determined after 72 hours based on brightfield images of each well. The assay is terminated by the assessment of cell viability and cytotoxicity as well as cell fixation after 120 h. Immunocytochemistry is performed for Hoechst positive nuclei, TUBB3 positive neurons and O4 positive oligodendrocytes. On the ICC images, migration after 120 hours, neuronal and oligodendrocyte number, neuronal morphology and neuron/oligodendrocyte specific migration is assessed. immunocytochemical staining (ICC) generates an image for each sphere. The plates are scanned using an automated high content imaging device and all nuclei and their positions are determined automatically based on their intensity and size. […]
Take `CCCCSP(=O)(SCCCC)SCCCC`: the result was inactive.
On the same count and under the same terms, the entry for `CCOP(=O)(NC(C)C)Oc1ccc(SC)c(C)c1` (centres undefined) is “inactive”.
`COP(=O)(OC)OC(Br)C(Cl)(Cl)Br` (centres undefined): the AC50 was 40.9 µM (active).
In the case of `COP(=O)(NC(C)=O)SC` (centres undefined), the compound was called inactive.
Consider `CCCSP(=O)(OCC)SCCC`, for which the compound was called inactive.
Regarding `CC(C)N(C(=O)SCC(Cl)=C(Cl)Cl)C(C)C`, the compound was classed as inactive.
As to `CC1=NNC(=O)N(/N=C/c2cccnc2)C1`, the compound was classed as inactive.
In the case of `CCOP(=S)(OCC)Oc1cc(C)nc(C(C)C)n1`, the compound was called inactive.
As for `CC(=NC#N)N(C)Cc1ccc(Cl)nc1`, the compound was called inactive.
On to `CCOP(=S)(Oc1cnc(C(C)(C)C)nc1)OC(C)C` (centres undefined), for which the compound was classed as inactive.
On to `CCOP(=S)(OCC)OC(Cl)C(Cl)(Cl)Cl` (centres undefined), for which the compound was called inactive.
In the case of `CN(C)[C@@H]1C(=O)C(C(N)=O)=C(O)[C@@]2(O)C(=O)C3=C(O)c4c(O)cccc4[C@@](C)(O)[C@H]3[C@H](O)[C@@H]12`, the outcome was inactive.
Consider `C=C(C)[C@H]1Cc2c(ccc3c2O[C@@H]2COc4cc(OC)c(OC)cc4[C@@H]2C3=O)O1`, for which the AC50 was 58 nM (active) and 7.87 nM (active).
For `COP(=O)(OC)C(O)C(Cl)(Cl)Cl` (centres undefined), the outcome was inactive.
Turning to `CSC1=N[C@@](C)(c2ccccc2)C(=O)N1Nc1ccccc1`, the outcome was inactive.
The same measure, in the same setting: next, `S=C1NCCN1`: “inactive”.
As to `CC[C@H](C)[C@H]1O[C@]2(C=C[C@@H]1C)C[C@@H]1C[C@@H](C/C=C(\C)[C@@H](O[C@H]3C[C@H](OC)[C@@H](O[C@H]4C[C@H](OC)[C@@H](NC)[C@H](C)O4)[C@H](C)O3)[C@@H](C)/C=C/C=C3\CO[C@@H]4[C@H](O)C(C)=C[C@@H](C(=O)O1)[C@]34O)O2`, the AC50 was 1.27 µM (active).
On to `CN1COCN(Cc2cnc(Cl)s2)C1=N[N+](=O)[O-]`, for which the compound was classed as inactive.
Turning to `CCOC(=O)CC(SP(=O)(OC)OC)C(=O)OCC` (centres undefined), the outcome was inactive.
`CON=C(C(=O)OC)c1ccccc1CON=C(C)c1cccc(C(F)(F)F)c1`: the AC50 was 1.06 µM (active).
Still for that read-out and setting: next, `O=[N+]([O-])c1cc(C(F)(F)F)c(Cl)c([N+](=O)[O-])c1Nc1ncc(C(F)(F)F)cc1Cl`: 0.601 µM (active).
Consider `C[N+]1(C)CCCCC1`, for which the compound was classed as inactive.
The same measure, in the same setting: the entry for `CCOP(=S)(OCC)SCCSCC` is “inactive”; for `CCOP(=O)(OCC)Oc1cc(C)nc(C(C)C)n1` it is “inactive”.

In general, AC50 refers to the midpoint of the concentration-response curve, whichever way the signal moves.
